# From PubChem
# Tb PYK inh = T. brucei pyruvate kinase inhibition; Q57TT1; TbPYK enzyme, Kinase-Glo Plus ATP luminescence, 45 min; Potency, µM (top dose mostly 76.8 µM), hits mostly inhibitors; actives 0.12% (n = 410,000); AID 624173; note: nearly all actives have a fitted effect of over 50% in size
#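 T. brucei PYK with substrate was exposed to pin-transferred compounds across a concentration series, then started with 130 uM ADP (final). After 45 min at room temperature, Kinase-Glo Plus luminescence was read, normalized and curve-fitted.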
# LmPK inhibitor = blocks Leishmania mexicana pyruvate kinase activity. Potency, µM (series often up to 57.5 µM), hits mostly inhibitors. Q27686. purified LmPK, Kinase-Glo ATP luminescence, 1 h. actives 0.37% (n = 290,000)
# Target sequence (Q27686 whole entry, looked up): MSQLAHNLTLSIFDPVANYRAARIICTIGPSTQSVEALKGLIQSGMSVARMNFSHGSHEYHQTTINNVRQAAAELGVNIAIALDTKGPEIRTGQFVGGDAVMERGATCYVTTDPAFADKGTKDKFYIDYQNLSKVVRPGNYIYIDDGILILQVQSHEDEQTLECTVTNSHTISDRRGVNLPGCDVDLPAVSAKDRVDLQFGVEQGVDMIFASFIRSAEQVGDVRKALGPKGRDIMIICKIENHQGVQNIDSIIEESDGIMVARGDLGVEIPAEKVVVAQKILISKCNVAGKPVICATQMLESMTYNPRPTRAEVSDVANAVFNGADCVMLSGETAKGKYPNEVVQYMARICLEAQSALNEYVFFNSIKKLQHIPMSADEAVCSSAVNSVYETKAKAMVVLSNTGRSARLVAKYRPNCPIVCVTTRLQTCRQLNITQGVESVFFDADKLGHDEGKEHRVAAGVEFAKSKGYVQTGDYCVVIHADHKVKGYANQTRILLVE
#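 ATP generated from ADP (0.1 mM) and PEP (0.5 mM) by 0.1 nM LmPK over 1 h at room temperature (pH 7.2 imidazole buffer) was detected by coupled luciferase luminescence. Values were normalized to uninhibited and no-enzyme wells.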
# Shiga toxin inh = Shiga toxin inhibition; Vero cells, Shiga toxin protein synthesis inhibition reporter; inhibition, % at 38.7 µM; actives 9.2% (n = 290,000); in the data active = inhibition mostly above about 28%, no sharp cut-off; inactive = mostly below about 43%
# CHX counter = counter-screen hit for Shiga toxin inhibitors, cycloheximide. cell reporter, cycloheximide protein synthesis inhibition counterscreen. max response, %. actives 12% (n = 300,000). AID 2314; in the data active = max response mostly above about 13%, no sharp cut-off; inactive = mostly below about 14%; note: read at 38.3 µM for the half of the compounds with a filed dose
# FBPA Giardia inh = Giardia lamblia aldolase inhibition; A8B2U2; purified Giardia FBPA; Potency, µM (top dose mostly 59.6 µM), most hits filed as inhibitors; actives 0.71% (n = 290,000); AID 2451; note: nearly all actives have a fitted effect of over 55% in size
#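 40 nM FBPA preincubated 10 min at RT with compound (up to 57.5 uM final), then substrate plus GAPDH/TPI/NAD/arsenate coupling and diaphorase/resazurin added. Fluorescence read after 20 min at RT, 525/598 nm.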
# RE007 growth inh = less growth of the S. pombe RE007 Vpr strain | actives 0.21% (n = 360,000) | Potency, µM (highest dose often 92.2 µM), actives largely listed as inhibitors | S. pombe RE007 Vpr strain, BacTiter-Glo ATP luminescence, 24 h; active = well fitted falling curve with a large enough effect; inconclusive = small, poorly fitted or top-dose-only effect; inactive = no such curve, though single readings can be large or run the other way; note: nearly all actives have a fitted effect of over 50% in size
#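 Fission yeast strain RE007, carrying one chromosomally integrated HIV-1 vpr copy, was seeded at OD 0.01 in PMG+AL medium with 23 nL pinned compound. After 24 h at 30 °C and 99% humidity, viability was read by BacTiter-Glo luminescence.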
# Numbers stand for hits; - = inactive; ? = inconclusive; . = no result shown; + = active, no number; [ ] = dose if it differs, or a comment. Many of the other results were omitted from the sample, so hits are more common in it than they were. Unless noted, calls come from the whole dose curve; as a rule, active = well fitted curve in the direction sought with a large enough effect; inconclusive = small, poorly fitted or top-dose-only effect, or another doubt; inactive = no such curve, though single readings can be large; an effect the other way counts as inactive or inconclusive.
SMILES,Tb PYK inh,LmPK inhibitor,Shiga toxin inh,CHX counter,FBPA Giardia inh,RE007 growth inh
CC(C)=NOC(=O)c1ccc(-c2ccccc2)cc1,-,-,-,-,-,-
CCOC(=O)c1ccc(N2C(=O)c3[nH]nc(-c4ccc(C)cc4)c3C2c2cccs2)cc1 (configuration not stated),-,.,.,.,.,.
O=C(NC1CCCc2ccccc21)c1cccc(F)c1 (configuration not stated),-,.,.,.,.,-
CCN(CC)C(=O)CSc1nc2c(c(-c3cccnc3)c1C#N)CCCC2,-,-,-,-,-,-
c1ccc2c(c1)-c1nc3ccccc3cc1C2N1CCCCC1 (configuration not stated),-,.,.,.,.,-
COc1ccc(C(=O)Oc2ccc(/C=N/Nc3ccc(Cl)c(C(=O)O)c3)cc2OC)cc1,-,-,93,21,-,-
CC(C)NC[C@H](O)COc1ccc(CC(N)=O)cc1,-,.,.,.,-,-
CN1C(=O)C(O)(c2nnc(-c3ccccc3)o2)c2ccccc21 (configuration not stated),-,-,-,18.5,-,-
CC(Sc1ncnc2ccccc12)C(=O)Nc1ccc2c(c1)OCO2 (configuration not stated),-,-,-,-,-,-
COCCOc1ccc(C(F)(F)F)cc1Nc1nc2ccccc2o1,?,-,100,30,-,-
O=C1Nc2ccccc2SC1=Cc1ccccc1,-,.,.,.,.,-
CCS(=O)(=O)c1c(Nc2ccc(F)c(Cl)c2)sc(C(=O)c2ccccc2)c1N,-,.,.,.,.,.
CCOc1ccc(NC(=O)C2CCCN(c3nnc(-n4c(C)ccc4C)s3)C2)cc1 (configuration not stated),-,.,.,.,.,.
O=c1oc(-c2cccc(Cl)c2)nc2c1cnn2-c1ccccc1,-,-,-,-,-,-
CCn1c(SCC(=O)c2ccc(Cl)cc2)nnc1C(C)C,-,-,116,34,-,-
COc1cc(/C=C2\N=C3CCCCCN3C2=O)ccc1O,-,-,114,30,-,-
O=C(Nc1ccc(N2CCCCC2)cc1)c1ccc2c(c1)OCCO2,-,-,75,35,-,-
CCCCCCCCCCCCCCC(F)C(=O)O (configuration not stated),.,.,.,.,-,.
Cc1cc([N+](=O)[O-])nn1CC(=O)N1c2ccccc2CC1C (configuration not stated),-,-,-,-,-,-
COc1ccc(/C=C2/N=C3CCCCCN3C2=O)cc1,-,-,75,30,-,-
O=C(COC(=O)c1ccccc1F)NC1CCCC1,-,-,36,37,-,-
CC(=O)c1c(C)[nH]c(C(=O)OCc2cccc(C)c2)c1C,-,-,95,36,-,-
COc1ccc(/C=C2\N=C(c3ccc(C)cc3)OC2=O)cc1,-,-,.,-,-,-
CCC(=O)Nc1ccc2c(c1)C(=O)c1ccccc1C2=O,-,-,76,36,-,-
Cc1cccc2c1OCC/C2=N\NC(=O)COc1ccccc1Cl,-,-,63.0,20.5,-,-
SMILES,Tb PYK inh,LmPK inhibitor,Shiga toxin inh,CHX counter,FBPA Giardia inh,RE007 growth inh
CC(=O)c1ccc(OCc2cc(C(=O)NCCc3ccc(Cl)cc3)no2)cc1,-,-,48,19,-,-
CCN(CC(=O)Nc1ccc2c(c1)OCCO2)C(=O)/C=C/c1ccccc1,-,-,-,36,-,-
CC1CCC2(CC1)NC(=O)N(NC(=O)C1CCN(C(=O)c3ccc(Cl)cc3)CC1)C2=O (configuration not stated),-,.,.,.,.,-
CC(=O)Nc1ccc(Nc2cc(C)nc3c(-c4ccccc4)cnn23)cc1,-,-,71,34,-,-
COc1ccc(/C=C2\SC(=S)N(CCC(=O)N3CCCCC3)C2=O)cc1,-,-,-,-,-,-
Cc1csc(NC(=O)C2CCCCC2)n1,-,-,.,24.4,-,-
CCOC(=O)CN1C(=O)S/C(=C/c2ccc3c(c2)n(C)c(=O)n3C)C1=O,-,-,44,40,-,-
Cc1c(C(C)NC(=O)c2ccc3nc(Cc4ccccc4F)oc3c2)cnn1C (configuration not stated),-,-,36,34,.,-
CCC(Sc1nnc2c3ccccc3n(CC)c2n1)C(=O)Nc1ccc(NC(C)=O)cc1 (configuration not stated),-,.,.,.,.,.
Cc1ccc(OCc2ccc(C(=O)NN)o2)cc1C,-,-,-,26,-,-
O=C(Cn1cnc2ccccc21)c1ccc(Cl)cc1,-,-,-,28.1,-,-
Cc1ccc(NC2=CC(=O)CC(C)(C)C2)cc1C,-,-,-,-,-,-
Clc1ccccc1C=NNc1ccccn1,-,.,.,.,.,-
Cc1ccc(NC(=O)CSc2nc3c(oc4ccccc43)c(=O)n2Cc2ccco2)cc1,-,.,.,.,.,.
O=C(NCc1cccs1)c1ccc(N2CCCCC2)nc1,-,-,112,53,-,-
Cc1ccsc1/C=C/c1ccc2cccc(O)c2n1,-,?,72.4,66.3,-,?
COc1ccc(C(=O)Nc2ccc3nc(SCC(=O)N(C)c4ccccc4)sc3c2)cc1,-,.,.,.,.,.
CCOC(=O)C1CCCN(c2ncnc3c2oc2ccccc23)C1 (configuration not stated),-,-,-,17,-,-
COc1ccc(/C(N)=N/OC(=O)CSc2ccc(C)cc2)cc1OC,-,-,-,-,-,-
Cc1ccc(S(=O)(=O)Nc2ccc(Br)cc2C(NCC(=O)O)c2ccccc2)cc1 (configuration not stated),-,-,-,-,-,-
CC1CN(CC(=O)Nc2nc3ccccc3s2)CC(C)O1 (configuration not stated),-,-,-,12,?,-
O=C1NC(c2ccccc2Cl)=N/C1=C/c1ccco1,-,?,61,38,-,?
O=C1C(C=Nc2ccccc2O)=C(O)c2ccccc21,-,?,51.0,31.9,-,?
Cc1csc(Nc2ccccc2)n1,-,-,44,23,-,-
CNc1ccc(Br)cc(C(=O)/C=C/c2cccc(OC)c2OC)c1=O,.,-,-,-,?,-[3.69 µM]
COc1ccc(N2CCN(CC(O)COc3ccc(C(C)C)c(C)c3)CC2)cc1 (configuration not stated),-,.,.,.,.,.
CCCc1cc(C(=O)NCc2ccc(OC)cc2)no1,-,-,77,21,-,-
COc1ccccc1OCc1nc(C#N)c(N2CCCC2)o1,-,-,48.9,27.0,-,-
Cn1c(=Nc2ccccc2)sc2ccccc21,-,-,-,36,-,-
COC(=O)C(C)Oc1ccc2cc(-c3ccccc3)c(=O)oc2c1 (configuration not stated),-,-,-,-,-,-
